Data reported in the supplement of paper PMC3342239.
Counter-ions that a name gives are not always drawn.

Each compound was assayed on Saccharomyces cerevisiae (assay: fraction of cells in G1 phase (DNA content, flow cytometry); higher = more cells with unreplicated DNA (G1 delay)). Settings: temperature: 30 C; YPD; BY4741 PDR5+ SNQ2+; drug added to: actively dividing cells; 4.33 h.
In short: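 Overnight cultures of sensitized JTY2953 were diluted 1∶200 into drug at a final 20 µg/ml and fixed after 6–7 h, and further runs treated dividing JTY2953 or BY4741, fixing them 6 h and 4.33 h later respectively. All growth used YPD at 30°C with S. cerevisiae and library drugs. After ethanol fixation and SYTOX Green staining, flow cytometry recorded 10,000 events. The G1 fraction equals the Dean-Jett-Fox G1 peak area over the G1 plus G2/M areas.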

In order of falling “fraction of cells in G1 phase” value:
1. CO[C@H]1C[C@@H]2CC[C@@H](C)[C@@](O)(O2)C(=O)C(=O)N2CCCC[C@H]2C(=O)O[C@H]([C@H](C)C[C@@H]2CC[C@@H](O)[C@H](OC)C2)CC(=O)[C@H](C)/C=C(\C)[C@@H](O)[C@@H](OC)C(=O)[C@H](C)C[C@H](C)/C=C/C=C/C=C/1C [Rapamycin] (21.8771 µM)  0.625
2. CC(=O)OCC1OC([S-])C(OC(C)=O)C(OC(C)=O)C1OC(C)=O.CC[PH+](CC)CC.[Au+] (configuration not stated) [Auranofin] (29.4771 µM)  0.52
3. Cc1ccc(C)c(OCCCC(C)(C)C(=O)O)c1 [Gemfibrozil] (79.8911 µM)  0.51
4. CC(=O)N1CCN(c2ccc(OCC3COC(Cn4ccnc4)(c4ccc(Cl)cc4Cl)O3)cc2)CC1 (configuration not stated) [Ketoconazole] (37.6334 µM)  0.507
5. CCC(C)n1ncn(-c2ccc(N3CCN(c4ccc(OCC5COC(Cn6cncn6)(c6ccc(Cl)cc6Cl)O5)cc4)CC3)cc2)c1=O (configuration not stated) [Itraconazole] (28.3427 µM)  0.493
6. C=C1/C(=C\C=C2/CCC[C@]3(C)[C@@H]([C@H](C)CCCC(C)C)CC[C@@H]23)C[C@@H](O)C[C@@H]1O [Alfacalcidol] (49.9188 µM)  0.469
7. Fc1ccc([C@@H]2CCNC[C@H]2COc2ccc3c(c2)OCO3)cc1 [Paroxetine HCl] (60.7211 µM)  0.468
8. CC(C)C(=O)c1c(C(C)C)nn2ccccc12 [Ibudilast] (86.8386 µM)  0.462
9. C[C@@H]1CN(c2c(F)c(N)c3c(=O)c(C(=O)O)cn(C4CC4)c3c2F)C[C@H](C)N1 [Sparfloxacin] (50.9672 µM)  0.46
10. Fc1ccc(C(c2ccc(F)cc2)N2CCN(C/C=C/c3ccccc3)CC2)cc1 [Flunarizine-2HCl] (41.8936 µM)  0.442
11. CC(CN1c2ccccc2Sc2ccccc21)N(C)C (configuration not stated) [Promethazine HCl] (70.317 µM)  0.437
12. CN1CCN(C2=Nc3cc(Cl)ccc3Nc3ccccc32)CC1 [Clozapine] (61.1935 µM)  0.437
13. O=c1[nH]c2ccccc2n1CCCN1CCN(C(c2ccccc2)c2ccccc2)CC1 [Oxatomide] (46.886 µM)  0.433
14. CCc1nn(CCCN2CCN(c3cccc(Cl)c3)CC2)c(=O)n1CCOc1ccccc1 [Nefazodone] (42.5515 µM)  0.422
15. O=C1CCc2ccc(OCCCCN3CCN(c4cccc(Cl)c4Cl)CC3)cc2N1 [Aripiprazole] (44.6034 µM)  0.411
16. CC(C(O)c1ccc(O)cc1)N1CCC(Cc2ccccc2)CC1 (configuration not stated) [Ifenprodil] (61.4525 µM)  0.41
17. CC[C@H](C)C(=O)O[C@H]1C[C@@H](C)C=C2C=C[C@H](C)[C@H](CC[C@@H]3C[C@@H](O)CC(=O)O3)[C@H]21 [Lovastatin] (49.4375 µM)  0.402
18. COc1c(N2C[C@@H]3CCCN[C@@H]3C2)c(F)cc2c(=O)c(C(=O)O)cn(C3CC3)c12 [Moxifloxacin HCl] (45.6725 µM)  0.402
19. COc1c(N2CCNC(C)C2)c(F)cc2c(=O)c(C(=O)O)cn(C3CC3)c12 (configuration not stated) [Gatifloxacin] (53.276 µM)  0.391
20. CC(C)COCC(CN(Cc1ccccc1)c1ccccc1)N1CCCC1 (configuration not stated) [Bepridil] (48.4262 µM)  0.391
21. NC1CCN(c2c(F)cc3c(=O)c(C(=O)O)cn(C4CC4)c3c2Cl)C1 (configuration not stated) [Clinafloxacin HCl] (54.6755 µM)  0.359

Same assay, conditions: temperature: 30 C; YPD; JTY2953 pdr5 snq2 (sensitized); drug added to: actively dividing cells; 6 h

In order of rising “fraction of cells in G1 phase” value:
1. CN1CCN(CCCN2c3ccccc3Sc3ccc(C(F)(F)F)cc32)CC1 [Trifluoperazine 2HCl] (41.632 µM)  0.295
2. Cc1ccc(-c2cc(C(F)(F)F)nn2-c2ccc(S(N)(=O)=O)cc2)cc1 [Celecoxib] (52.4412 µM)  0.299
3. Clc1ccc(C(Cn2ccnc2)OCc2csc3c(Cl)cccc23)c(Cl)c1 (configuration not stated) [Sertaconazole] (45.6852 µM)  0.3
4. O=C1NCN(c2ccccc2)C12CCN(CCCC(c1ccc(F)cc1)c1ccc(F)cc1)CC2 [Fluspirilene] (42.0533 µM)  0.338
5. CCC(C)(C)C(=O)O[C@H]1C[C@@H](C)C=C2C=C[C@H](C)[C@H](CC[C@@H]3C[C@@H](O)CC(=O)O3)[C@H]21 [Simvastatin] (47.7808 µM)  0.354
6. CCC(C)(C)c1ccc(CC(C)CN2C[C@@H](C)O[C@@H](C)C2)cc1 (some centres not stated) [Amorolfine] (62.9883 µM)  0.367
7. CC/C(=C(\c1ccccc1)c1ccc(OCCN(C)C)cc1)c1ccccc1 [Tamoxifen citrate] (53.8319 µM)  0.385
8. COC(=O)C1=C(C)NC(C)=C(C(=O)OCCCN2CCC(c3ccccc3)(c3ccccc3)CC2)[C@H]1c1cccc([N+](=O)[O-])c1 [Niguldipine HCl] (30.9502 µM)  0.389
9. Clc1ccc(CO/N=C(\Cn2ccnc2)c2ccc(Cl)cc2Cl)c(Cl)c1 [Oxiconazole nitrate] (46.6053 µM)  0.397
10. CC/C(=C(/CC)c1ccc(O)cc1)c1ccc(O)cc1 [Diethylstilbestrol] (74.5271 µM)  0.42
11. C#C[C@]1(O)CC[C@H]2[C@@H]3CCC4=Cc5oncc5C[C@]4(C)[C@H]3CC[C@@]21C [Danazol] (59.2652 µM)  0.457
12. Clc1ccc(COC(Cn2ccnc2)c2ccc(Cl)cc2Cl)c(Cl)c1 (configuration not stated) [Miconazole] (48.0611 µM)  0.467
13. Clc1ccc(CCC(Cn2ccnc2)Sc2c(Cl)cccc2Cl)cc1 (configuration not stated) [Butoconazole nitrate] (42.123 µM)  0.478
14. CC[C@H](c1ccc(O)cc1)[C@@H](CC)c1ccc(O)cc1 [Hexestrol] (73.9714 µM)  0.481
15. COc1ccc(-c2cc(=S)ss2)cc1 [Anethole-trithione (anetholtrithion)] (83.2062 µM)  0.486
16. CN(C)CCOc1ccc(/C(=C(/CCCl)c2ccccc2)c2ccccc2)cc1 [Toremifene] (49.2645 µM)  0.524
17. CN1CCC[C@@H]1CCO[C@](C)(c1ccccc1)c1ccc(Cl)cc1 [Clemastine fumarate] (58.1564 µM)  0.585
18. CC(C)COCC(CN(Cc1ccccc1)c1ccccc1)N1CCCC1 (configuration not stated) [Bepridil] (48.4262 µM)  0.637
19. C=C1/C(=C\C=C2/CCC[C@]3(C)[C@@H]([C@H](C)CCCC(C)C)CC[C@@H]23)C[C@@H](O)C[C@@H]1O [Alfacalcidol] (49.9188 µM)  0.651
20. Cc1ccc(C)c(OCCCC(C)(C)C(=O)O)c1 [Gemfibrozil] (79.8911 µM)  0.667
21. CCc1nn(CCCN2CCN(c3cccc(Cl)c3)CC2)c(=O)n1CCOc1ccccc1 [Nefazodone] (42.5515 µM)  0.688
22. CC(C(O)c1ccc(O)cc1)N1CCC(Cc2ccccc2)CC1 (configuration not stated) [Ifenprodil] (61.4525 µM)  0.694
23. CC(C)C(=O)c1c(C(C)C)nn2ccccc12 [Ibudilast] (86.8386 µM)  0.698
24. CC[C@H](C)C(=O)O[C@H]1C[C@@H](C)C=C2C=C[C@H](C)[C@H](CC[C@@H]3C[C@@H](O)CC(=O)O3)[C@H]21 [Lovastatin] (49.4375 µM)  0.698
25. CCC(C)n1ncn(-c2ccc(N3CCN(c4ccc(OCC5COC(Cn6cncn6)(c6ccc(Cl)cc6Cl)O5)cc4)CC3)cc2)c1=O (configuration not stated) [Itraconazole] (28.3427 µM)  0.751
26. Fc1ccc(C(c2ccc(F)cc2)N2CCN(C/C=C/c3ccccc3)CC2)cc1 [Flunarizine-2HCl] (41.8936 µM)  0.761
27. O=C1CCc2ccc(OCCCCN3CCN(c4cccc(Cl)c4Cl)CC3)cc2N1 [Aripiprazole] (44.6034 µM)  0.762
28. CO[C@H]1C[C@@H]2CC[C@@H](C)[C@@](O)(O2)C(=O)C(=O)N2CCCC[C@H]2C(=O)O[C@H]([C@H](C)C[C@@H]2CC[C@@H](O)[C@H](OC)C2)CC(=O)[C@H](C)/C=C(\C)[C@@H](O)[C@@H](OC)C(=O)[C@H](C)C[C@H](C)/C=C/C=C/C=C/1C [Rapamycin] (21.8771 µM)  0.788
29. O=c1[nH]c2ccccc2n1CCCN1CCN(C(c2ccccc2)c2ccccc2)CC1 [Oxatomide] (46.886 µM)  0.791
30. CC(=O)N1CCN(c2ccc(OCC3COC(Cn4ccnc4)(c4ccc(Cl)cc4Cl)O3)cc2)CC1 (configuration not stated) [Ketoconazole] (37.6334 µM)  0.84
31. CC(=O)OCC1OC([S-])C(OC(C)=O)C(OC(C)=O)C1OC(C)=O.CC[PH+](CC)CC.[Au+] (configuration not stated) [Auranofin] (29.4771 µM)  0.959
